This passage reports composite z-score and z-score results from PubChem BioAssay.

A short description of experiment [1]: small molecules captured by biotinylated probe aFSTL3 – biochemical, small-molecule microarray, fluorescence 635/667, stem cell growth factor project, primary screen (AID 1064).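 Note: measures binding of the biotinylated anti-FSTL3 antibody to printed compounds.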 As to conditions: higher = more signal.
Experiment [2] can be described thus: binders from COS7 lysate, DM2A8 probe, primary screen, torsin A project, cell lysate, small-molecule microarray, fluorescence 635/667 (AID 1065). As to conditions: higher = more signal, COS7 lysate expressing mutant human TOR1A.
Experiment [3] can be described thus: small molecules captured by biotinylated probe aFGF2 – biochemical, small-molecule microarray, fluorescence 635/667, stem cell growth factor project, primary screen (AID 1067).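 Note: measures binding of biotinylated aFGF2 protein to printed compounds on slides; z-score merges feature fluorescence and signal-to-noise across triplicate slides.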 As to conditions: higher = more signal.
Experiment [4] can be described thus: small molecules captured by biotinylated probe aFGF10 – biochemical, small-molecule microarray, fluorescence 635/667, stem cell growth factor project, primary screen (AID 1071).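 Note: score merges 667 nm spot intensity and signal to noise from triplicate slides.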 As to conditions: higher = more signal.
Experiment [5] has as its target Neurogenic locus notch homolog protein 2 (Homo sapiens) (UniProt Q04721). Description: small molecules binding Notch2 protein – biochemical, small-molecule microarray, 635 nm fluorescence, stem cell growth factors, primary screen (AID 1073). As to conditions: higher = more signal.
In experiment [6] the target is Pro-neuregulin-1, membrane-bound isoform (Homo sapiens) (UniProt Q02297). Description: small molecules binding neuregulin-1 protein – biochemical, small-molecule microarray, fluorescence 635/667, psychiatric disease protein project, primary screen (AID 1075).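 Note: score combines 667 nm spot fluorescence with signal to noise.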 As to conditions: NRG1 binding, 635 nm fluorescence, higher = more signal.
Chain of Pro-neuregulin-1, membrane-bound isoform (Homo sapiens) (Q02297 whole entry, looked up, the tested form may be a part, canonical isoform): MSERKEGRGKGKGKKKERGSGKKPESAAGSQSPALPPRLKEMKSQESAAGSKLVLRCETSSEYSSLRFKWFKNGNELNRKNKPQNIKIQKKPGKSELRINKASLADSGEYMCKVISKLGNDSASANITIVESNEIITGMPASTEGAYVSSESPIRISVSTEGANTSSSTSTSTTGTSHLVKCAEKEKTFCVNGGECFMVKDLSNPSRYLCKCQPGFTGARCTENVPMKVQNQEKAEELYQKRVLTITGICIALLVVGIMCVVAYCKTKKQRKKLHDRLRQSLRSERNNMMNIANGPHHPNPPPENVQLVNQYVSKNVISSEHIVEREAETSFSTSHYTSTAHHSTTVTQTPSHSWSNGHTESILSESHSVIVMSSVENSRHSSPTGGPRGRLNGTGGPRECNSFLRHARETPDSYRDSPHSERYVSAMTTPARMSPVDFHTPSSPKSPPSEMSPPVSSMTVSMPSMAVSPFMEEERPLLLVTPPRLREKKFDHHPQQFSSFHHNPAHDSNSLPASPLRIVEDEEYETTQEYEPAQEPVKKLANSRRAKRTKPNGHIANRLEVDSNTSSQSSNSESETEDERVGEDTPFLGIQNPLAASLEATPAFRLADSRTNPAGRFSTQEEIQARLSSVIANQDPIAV
The test system of experiment [7] is Neuregulin-1 EGF-like domain. Description: small molecules binding NRG1 EGF domain – biochemical, small-molecule microarray, 635 nm fluorescence, primary screen (AID 1081).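 Note: binding of the protein to compounds printed on small-molecule microarray slides.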 As to conditions: higher = more signal.
The nature of experiment [8]: FRG1 expression reporter modulators in myotubes – cell-based, C2C12 myotubes, firefly/Renilla luciferase, luminescence, FRG1 inhibition for FSHD, primary screen (AID 1084). As to conditions: FRG1 promoter luciferase, higher = more signal, called active from +8 up or from −8 down.
A short description of experiment [9]: small molecules captured by biotinylated probe aFST – biochemical, small-molecule microarray, fluorescence 635/667, stem cell growth factor project, primary screen (AID 1086).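 Note: score merges 667 nm fluorescence with signal-to-noise of each printed compound spot.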 As to conditions: higher = more signal.
A short description of experiment [10]: binders of probe aHhip on microarray, primary screen, stem cell growth factor project, biochemical, small-molecule microarray, fluorescence 635/667 (AID 1087).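 Note: score merges spot fluorescence at 667nm with spot signal to noise ratio.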 As to conditions: higher = more signal.
In experiment [11] the test system is PRMT1 (protein arginine N-methyltransferase 1). The experiment can be described thus: small molecules binding arginine methyltransferase PRMT1 – biochemical, small-molecule microarray, 635 nm fluorescence, primary screen (AID 1088).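 Note: binding of Prmt1 protein to compounds spotted on small-molecule microarray slides.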 As to conditions: higher = more signal.
Experiment [12] is described as follows: growth effects on S. cerevisiae YJM789 – YJM789 clinical isolate, OD600, 24 h, basal, primary screen (AID 1089).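 Note: growth of clinical yeast isolate S. cerevisiae YJM 789 seeded 1000 cells per well; test concentration not given here.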 As to conditions: higher = more signal, called active from +8 up or from −8 down.
Experiment [13] is described as follows: S. pombe growth modifiers, basal conditions – strain 972, OD600, 24 h, no modulator, primary screen (AID 1090).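 Note: basal condition with compound alone and no growth modifier present; test concentration not given here.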 As to conditions: S. pombe 972 growth, higher = more signal, called active from +8 up or from −8 down.
A short description of experiment [14]: budding yeast growth modifiers under rapamycin – strain BY4716, OD600, 96 h, primary screen (AID 1091). Note: test concentration not given here. As to conditions: S. cerevisiae BY4716 + rapamycin, higher = more signal, called active from +8 up or from −8 down.
The target of experiment [15] is Torsin-1A-interacting protein 2 (Homo sapiens) (UniProt Q8NFQ8). Description: small molecules binding lysate-expressed LULL1 – cell lysate, human LULL1 lysate, 635/667 nm fluorescence, primary screen (AID 1092).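 Note: probe is lysate of COS7 cells overexpressing human LULL1; score merges per-feature 667 nm fluorescence with signal-to-noise.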 As to conditions: small-molecule microarray, hLULL1 lysate binding, 635 nm fluorescence; higher = more signal.
Chain of Torsin-1A-interacting protein 2 (Homo sapiens) (Q8NFQ8 whole entry, looked up): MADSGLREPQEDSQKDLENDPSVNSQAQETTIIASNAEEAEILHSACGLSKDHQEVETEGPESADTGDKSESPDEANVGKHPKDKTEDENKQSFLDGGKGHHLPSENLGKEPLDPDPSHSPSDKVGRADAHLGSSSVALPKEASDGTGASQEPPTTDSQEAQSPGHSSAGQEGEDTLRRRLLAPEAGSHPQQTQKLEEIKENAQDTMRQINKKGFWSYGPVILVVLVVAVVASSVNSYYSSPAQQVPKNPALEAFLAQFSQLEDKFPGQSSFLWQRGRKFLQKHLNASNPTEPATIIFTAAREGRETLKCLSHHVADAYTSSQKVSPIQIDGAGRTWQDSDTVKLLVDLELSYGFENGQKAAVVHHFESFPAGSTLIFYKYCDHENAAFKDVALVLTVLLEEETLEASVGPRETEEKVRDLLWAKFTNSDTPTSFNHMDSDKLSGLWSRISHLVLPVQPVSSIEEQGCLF
Experiment [16] can be described thus: optical density change of DRC41 E. coli – strain DRC41, OD650, 24 h, E. coli filamentation project, primary screen (AID 1093).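 Note: MC1000 strain lacking acrAB efflux and sulA so SOS filamentation is blocked; test concentration not given here.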 As to conditions: E. coli DRC41 growth, higher = more signal, called active from +8 up or from −8 down.
A short description of experiment [17]: probe aLefty2 binding to arrayed compounds – biochemical, biotinylated probe, 635/667 nm fluorescence, primary screen (AID 1094).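 Note: score merges spot fluorescence near 667 nm with spot signal-to-noise ratio.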 As to conditions: small-molecule microarray, higher = more signal.
Experiment [18] concerns Noggin (protein binding on small-molecule microarray). The experiment can be described thus: small molecules binding Noggin protein – biochemical, 635/667 nm fluorescence, primary screen (AID 1095).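 Note: score merges 667 nm feature fluorescence with signal to noise over triplicate slides.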 As to conditions: 635 nm fluorescence, higher = more signal.
Experiment [19] has as its target Neurogenic locus notch homolog protein 3 (Homo sapiens) (UniProt Q9UM47). The experiment can be described thus: small molecules binding NOTCH3 protein – biochemical, 635/667 nm fluorescence, primary screen (AID 1096). As to conditions: small-molecule microarray, 635 nm fluorescence, higher = more signal.
The nature of experiment [20]: probe aEGFR binding to arrayed compounds – biochemical, biotinylated probe, 635/667 nm fluorescence, primary screen (AID 1097).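 Note: probe is a biotinylated anti-EGFR antibody binding compounds printed on slides; score combines fluorescence near 667 nm and signal to noise of each spot.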 As to conditions: small-molecule microarray, higher = more signal.

The source made the active and inactive calls.

Chain of Neurogenic locus notch homolog protein 3 (Homo sapiens) (Q9UM47 whole entry, looked up): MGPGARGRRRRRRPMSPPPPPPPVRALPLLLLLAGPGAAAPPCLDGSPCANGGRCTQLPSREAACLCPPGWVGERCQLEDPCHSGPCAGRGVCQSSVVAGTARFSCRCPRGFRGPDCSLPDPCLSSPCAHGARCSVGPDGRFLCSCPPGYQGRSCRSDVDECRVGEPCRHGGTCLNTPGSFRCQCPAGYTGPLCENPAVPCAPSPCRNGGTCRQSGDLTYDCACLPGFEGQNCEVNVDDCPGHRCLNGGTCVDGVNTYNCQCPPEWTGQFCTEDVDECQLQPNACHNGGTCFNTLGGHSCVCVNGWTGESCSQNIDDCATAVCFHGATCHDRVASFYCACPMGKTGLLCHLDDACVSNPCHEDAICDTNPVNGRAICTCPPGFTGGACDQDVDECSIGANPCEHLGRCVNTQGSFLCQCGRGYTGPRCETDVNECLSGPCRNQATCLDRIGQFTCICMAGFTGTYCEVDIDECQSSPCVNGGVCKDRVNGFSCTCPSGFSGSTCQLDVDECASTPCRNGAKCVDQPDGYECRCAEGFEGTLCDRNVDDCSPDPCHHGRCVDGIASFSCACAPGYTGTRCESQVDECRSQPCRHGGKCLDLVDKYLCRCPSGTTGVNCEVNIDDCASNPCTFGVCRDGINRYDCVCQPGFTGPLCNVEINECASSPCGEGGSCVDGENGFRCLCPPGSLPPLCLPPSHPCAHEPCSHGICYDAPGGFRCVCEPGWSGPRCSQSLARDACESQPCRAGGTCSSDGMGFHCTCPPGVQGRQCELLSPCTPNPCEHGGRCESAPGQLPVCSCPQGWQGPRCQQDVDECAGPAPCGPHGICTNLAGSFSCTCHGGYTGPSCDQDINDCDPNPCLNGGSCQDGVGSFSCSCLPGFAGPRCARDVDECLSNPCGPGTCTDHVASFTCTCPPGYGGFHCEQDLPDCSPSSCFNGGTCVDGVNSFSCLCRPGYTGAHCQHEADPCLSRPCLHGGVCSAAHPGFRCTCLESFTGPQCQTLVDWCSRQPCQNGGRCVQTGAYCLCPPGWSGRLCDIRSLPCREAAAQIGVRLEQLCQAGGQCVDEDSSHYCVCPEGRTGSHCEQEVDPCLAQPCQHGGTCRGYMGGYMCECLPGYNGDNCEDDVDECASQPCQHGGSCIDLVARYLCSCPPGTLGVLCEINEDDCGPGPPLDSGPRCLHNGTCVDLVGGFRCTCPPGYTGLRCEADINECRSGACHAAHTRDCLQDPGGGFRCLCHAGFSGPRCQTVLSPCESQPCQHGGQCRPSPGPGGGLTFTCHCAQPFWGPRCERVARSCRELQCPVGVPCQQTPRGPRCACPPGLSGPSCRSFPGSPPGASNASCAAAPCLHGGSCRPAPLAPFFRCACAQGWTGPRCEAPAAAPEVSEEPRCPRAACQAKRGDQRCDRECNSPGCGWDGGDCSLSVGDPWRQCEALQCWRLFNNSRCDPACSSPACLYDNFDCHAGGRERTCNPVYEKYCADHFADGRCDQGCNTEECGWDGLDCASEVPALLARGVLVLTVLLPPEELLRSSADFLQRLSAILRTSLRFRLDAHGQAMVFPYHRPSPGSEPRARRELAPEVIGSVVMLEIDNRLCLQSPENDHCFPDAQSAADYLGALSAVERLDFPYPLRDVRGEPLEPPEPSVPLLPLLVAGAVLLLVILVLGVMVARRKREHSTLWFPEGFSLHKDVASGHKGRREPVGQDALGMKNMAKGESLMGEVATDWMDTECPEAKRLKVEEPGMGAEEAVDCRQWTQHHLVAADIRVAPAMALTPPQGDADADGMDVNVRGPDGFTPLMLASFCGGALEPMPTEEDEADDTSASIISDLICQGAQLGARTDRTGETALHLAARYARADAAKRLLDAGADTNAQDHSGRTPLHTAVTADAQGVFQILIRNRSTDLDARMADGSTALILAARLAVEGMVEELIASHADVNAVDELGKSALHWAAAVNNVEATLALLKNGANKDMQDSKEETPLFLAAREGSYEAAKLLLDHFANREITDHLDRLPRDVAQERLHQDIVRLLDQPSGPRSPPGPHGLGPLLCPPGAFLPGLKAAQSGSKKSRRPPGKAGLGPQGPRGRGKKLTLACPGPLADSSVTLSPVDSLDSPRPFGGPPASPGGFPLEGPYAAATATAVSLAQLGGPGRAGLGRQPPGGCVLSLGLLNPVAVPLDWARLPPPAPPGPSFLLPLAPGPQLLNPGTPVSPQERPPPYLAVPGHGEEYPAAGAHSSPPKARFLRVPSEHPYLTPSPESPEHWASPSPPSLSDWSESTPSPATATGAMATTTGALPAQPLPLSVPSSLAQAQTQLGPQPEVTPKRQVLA

Take `CO[C@H]1O[C@H](CO)[C@@H](OC(=O)c2ccc(Br)cc2)[C@@H]2OC(=O)[C@H](Cc3ccccc3)C/C=C/C[C@@H](Cc3ccccc3)C(=O)O[C@@H]12`: the composite z-score in experiment [1] is -0.287; in experiment [2] it was 0.418; in experiment [3], -0.0048; in [4], 0.706; in experiment [5] it was 0.496; in experiment [6] it was 1.64. Also, the composite z-score in experiment [7] was 0.615; in [9], -0.024; in experiment [10], -0.0645; in experiment [11] it was 0.965; in [15], 1.63; in experiment [17], 0.13. Moreover, the composite z-score in experiment [18] was 0.413; in experiment [19] it was 0.181; in experiment [20] it was -0.176. Besides, the z-score in experiment [8] was -0.215 (inactive); in experiment [12], -1.92 (inactive); in [13], -1.19 (inactive); in experiment [14] it was 0.161 (inactive); in experiment [16] it was 2.14 (inactive).
As for `O=C1OCCC=C[C@H]2OC34C=CCN(c5ccc(Cl)cc5)C(=O)[C@H]3N(CCCCCCO)C(=O)[C@@H]4C12` (stereo not given in full), the composite z-score was 0.43 in experiment [1]; -0.0789 in experiment [2]; -0.116 in experiment [3]; -0.683 in [4]; -0.879 in experiment [5]; -0.221 in [6]. Further, the composite z-score was 1.24 in experiment [7]; -0.257 in experiment [9]; -0.226 in experiment [10]; 0.117 in experiment [11]; 0.455 in experiment [15]; -0.139 in [17]. Also, the composite z-score is -0.979 in experiment [18], -0.379 in experiment [19] and -0.191 in experiment [20]. Further, the z-score was 0.45 (inactive) in experiment [8]; 0.115 (inactive) in experiment [12]; -1.1 (inactive) in experiment [13]; -0.337 (inactive) in experiment [14]; 1.78 (inactive) in experiment [16].
For `C=C[C@@H](C)[C@@H](OC(=O)Nc1ccc(SC)cc1)c1ccc(OCCO)cc1`, the composite z-score is 0.004 in experiment [1]; 0.81 in [2]; 0.0918 in experiment [3]; 0.447 in [4]; -0.202 in experiment [5]; 1.41 in [6]. In addition, the composite z-score in experiment [7] was 1.26; in experiment [9], 0.051; in experiment [10], 0.0373; in [11], 1.19; in experiment [15] it was 1.92; in experiment [17], -0.106. Besides, the figures for the composite z-score in experiment [18], in experiment [19] and in experiment [20] were 0.172, 0.194 and 0.0348, respectively. Moreover, the z-score in experiment [8] is 10.5 (active); in experiment [12] it was 0.222 (inactive); in experiment [13], -1.58 (inactive); in experiment [14] it was -0.31 (inactive); in experiment [16] it was 1.41 (inactive).
In the case of `C=CCNC(=O)[C@H]1[C@@H]2C(=O)O[C@@H](c3ccccc3)[C@@H](c3ccccc3)N2[C@@H](c2ccc(OCCO)cc2)[C@]12C(=O)Nc1ccc(C#CCNC(N)=O)cc12`, the composite z-score was 0.264 in experiment [1]; 0.311 in experiment [2]; 0.0015 in experiment [3]; 0.641 in [4]; 0.112 in experiment [5]; 0.883 in experiment [6]. Further, the composite z-score in experiment [7] came to 0.817; in experiment [9], 1.28; in experiment [10], 0.0623; in [11] it was 1.56; in experiment [15], 1.98; in experiment [17] it was 0.155. Moreover, the composite z-score came out at 1.1 in experiment [18], 1.07 in [19] and 0.0562 in [20]. In addition, the z-score is -0.651 (inactive) in experiment [8]; 2.34 (inactive) in [12]; 1.48 (inactive) in experiment [13]; 4.76 (inactive) in experiment [14]; 0.714 (inactive) in experiment [16].
For `[N-]=[N+]=Nc1ccccc1[C@@H]1OC(c2ccc(OCCCO)cc2)=N[C@]1(Cc1ccccc1)C(=O)NCc1ccccc1`, the composite z-score in experiment [1] came to 0.97; in experiment [2] it was 1.72; in experiment [3] it was 0.0653; in experiment [4] it was 0.371; in [5] it was 1.59; in experiment [6] it was 1.6. Besides, the composite z-score amounted to 1.2 in experiment [7]; 1.21 in [9]; 0.0614 in experiment [10]; 1.47 in [11]; 3.43 in experiment [15]; 0.298 in experiment [17]. Also, the figures for the composite z-score in experiment [18], in experiment [19] and in experiment [20] were 0.849, 1.11 and 0.454, respectively. Moreover, the z-score in experiment [8] is -1.2 (inactive); in [12], -1.79 (inactive); in [13], -0.27 (inactive); in [14] it was 3.07 (inactive); in experiment [16], -0.0484 (inactive).
